Experimental data reported in a collection of fitness landscapes (doi:10.1126/science.1257360).
In all, about 140,000 sequences were measured (“enrichment ratio after two sorts for PhoP signalling”: median about 0, highest 2% from about 11 on). This excerpt belongs to a sample that is enriched for the highest values.

B1: PhoQ; a variant is named by its letters at X, in order, P23837 (parent)
chain: MKKLLRLFFPLSLRVRFLLATAAVVLVLSLAYGMVALIGYSVSFDKTTFRLLRGESNLFYTLAKWENNKLHVELPENIDKQSPTMTLIYDENGQLLWAQRDVPWLMKMIQPDWLKSNGFHEIEADVNDTSLLLSGDHSIQQQLQEVREDDDDAEMTHSVAVNVYPATSRMPKLTIVVVDTIPVELKSSYMVWSWFIYVLSANLLLVIPLLWVAAWWSLRPIEALAKEVRELEEHNRELLNPATTRELTSLVRNLNRLLKSERERYDKYRTTLTDLTHSLKTPLXXLQXXLRSLRSEKMSVSDAEPVMLEQISRISQQIGYYLHRASMRGGTLLSRELHPVAPLLDNLTSALNKVYQRKGVNISLDISPEISFVGEQNDFVEVMGNVLDNACKYCLEFVEISARQTDEHLYIVVEDDGPGIPLSKREVIFDRGQRVDTLRPGQGVGLAVAREITEQYEGKIVAGESMLGGARMEVIFGRQHSAPKDE

Variants of: B1
Assay: enrichment ratio after two sorts for PhoP signalling (ratio (wild type AVST 3.29)); higher = more functional
Settings: with PhoP (E. coli)

Point of comparison: SNGI, enrichment ratio 12.1. Against it:
- ALCW — lower, 6.49
- YKFA — lower, ≤ 0.25
- VGHR — lower, ≤ 0.25
- HQYF — lower, ≤ 0.25
- MEVV — lower, 2.27
- SLVV — lower, 1.38
- GGVV — lower, ≤ 0.25
- GETD — lower, ≤ 0.25
- FCVV — lower, ≤ 0.25
- SQVV — lower, 8.77
- GEVV — higher, 17.2
- TEVV — higher, 12.9
- FEVV — lower, 11.9
- NEVV — lower, ≤ 0.25
- MAVV — lower, ≤ 0.25
- SEVV — higher, 13.1
- NFKG — lower, ≤ 0.25
- QAIA — lower, ≤ 0.25
- KYGI — lower, ≤ 0.25
- STGI — lower, 4.79
- SRGI — lower, ≤ 0.25
- SCGI — higher, 12.6
- SNFP — lower, ≤ 0.25
- FMGW — lower, ≤ 0.25
- HQYK — lower, ≤ 0.25
- SCNT — lower, ≤ 0.25
- SCDT — lower, ≤ 0.25
- SCLN — lower, 11.7
- SCLA — lower, 11.8
- SCVN — lower, 11.1
- SCVT — lower, 1.01
- SCIT — lower, 1.21
- SCLT — higher, 13.3
- SWLN — lower, ≤ 0.25
- SCAT — higher, 16.1
- SCLS — lower, 9.62
- SCVA — lower, 4.93
- PRNP — lower, ≤ 0.25
- AWLY — lower, ≤ 0.25
- SHFY — lower, ≤ 0.25
- VDWL — lower, ≤ 0.25
- MMEY — lower, ≤ 0.25
- FQTE — lower, ≤ 0.25
- SQTE — higher, 26.5
- EQTE — lower, ≤ 0.25
- TQQK — lower, ≤ 0.25
- TQTE — higher, 26.4
- KSTE — lower, ≤ 0.25
- YTEA — lower, ≤ 0.25
- PPGL — lower, ≤ 0.25
- YALC — lower, 3.77
- AGLC — higher, 12.4
- AALC — higher, 13.9
- VYLC — lower, ≤ 0.25
- NALC — lower, ≤ 0.25
- GGLC — lower, 4.03
- VFLC — lower, ≤ 0.25
- VGLC — higher, 16.6
- TGLC — lower, 10
- NNPM — lower, ≤ 0.25
- QKWG — lower, ≤ 0.25
- ASFD — lower, ≤ 0.25
- KIHF — lower, ≤ 0.25
- NGVA — lower, ≤ 0.25
- KLRA — lower, ≤ 0.25
- QKAC — lower, ≤ 0.25
- SLAC — lower, 2.46
- DMAC — lower, ≤ 0.25
- NEAC — higher, 15.1
- SFAC — lower, ≤ 0.25
- QEAC — higher, 16
- MEAC — higher, 37.3
- STAC — lower, 4.33
- YWAC — lower, ≤ 0.25
- SEAC — higher, 19.8
- MMAC — lower, 3.29
- MKAC — lower, ≤ 0.25
- NIYV — lower, ≤ 0.25
- IRLQ — lower, ≤ 0.25
- HPHQ — lower, ≤ 0.25
- QISV — lower, ≤ 0.25
- SDLF — lower, ≤ 0.25
- TCEE — lower, ≤ 0.25
- MKWH — lower, ≤ 0.25
- QAWW — lower, ≤ 0.25
- QCDG — lower, ≤ 0.25
- YQQR — lower, ≤ 0.25
- SQAC — higher, 13.4
- KSAC — lower, ≤ 0.25
- KAAC — lower, ≤ 0.25
- VEAC — lower, 0.99
- TEAC — higher, 25.6
- NQAC — lower, ≤ 0.25
- EQAC — lower, ≤ 0.25
- SSAC — lower, 11.3
- FSAC — lower, ≤ 0.25
- PWYS — lower, ≤ 0.25
- WGDA — lower, ≤ 0.25
- NQIK — lower, ≤ 0.25
- TQQF — higher, 33.4
- TQHP — lower, ≤ 0.25
- TQSM — higher, 23.3
- TQMS — lower, 4.53
- LAQF — lower, ≤ 0.25
- TQHF — higher, 16.2
- DWSM — lower, ≤ 0.25
- TQHI — lower, 3.97
- TQTD — lower, ≤ 0.25
- TQSF — lower, 7.45
- TQHQ — higher, 13.8
- RNSM — lower, ≤ 0.25
- NYQY — lower, ≤ 0.25
- NTGP — lower, ≤ 0.25
- YRMS — lower, ≤ 0.25
- FSKE — lower, ≤ 0.25
- MTHL — lower, 7.87
- PNLT — lower, ≤ 0.25
- TPTL — lower, ≤ 0.25
- SMDI — lower, ≤ 0.25
- REVG — lower, ≤ 0.25
- WQFM — lower, ≤ 0.25
- PAAY — lower, ≤ 0.25
- ENTT — lower, ≤ 0.25
- GKMH — lower, ≤ 0.25
- KCNH — lower, ≤ 0.25
- LNPK — lower, ≤ 0.25
- MEGM — lower, ≤ 0.25
- MELS — lower, 9.24
- MEWI — higher, 24
- MKCS — lower, ≤ 0.25
- MERM — lower, ≤ 0.25
- DECI — lower, ≤ 0.25
- MELA — lower, ≤ 0.25
- NECS — lower, ≤ 0.25
- MECK — higher, 27.3
- DECV — higher, 25.8
- MECS — lower, 11.2
- DPCV — lower, ≤ 0.25
- VHCY — lower, ≤ 0.25
- MPCS — lower, ≤ 0.25
- PKNK — lower, ≤ 0.25
- PCQL — lower, ≤ 0.25
- ICAL — lower, 0.516
- STWD — lower, ≤ 0.25
- TWLL — lower, ≤ 0.25
- FYED — lower, ≤ 0.25
- FVPW — lower, ≤ 0.25
- NCRM — lower, ≤ 0.25
- MECA — lower, 3
- MECI — higher, 12.8
- MEGD — lower, ≤ 0.25
- NECV — lower, ≤ 0.25
- MMCV — lower, 4.31
- MECV — higher, 18.2
- DNCI — lower, ≤ 0.25
- VVVI — lower, ≤ 0.25
- MDLY — lower, ≤ 0.25
- TMFE — lower, ≤ 0.25
- MWWC — lower, ≤ 0.25
- SMAY — higher, 25.3
- SMAG — lower, 11.3
- SMGD — lower, 1.08
- SMAT — lower, 7.92
- SMAS — lower, 11.6
- SMYI — lower, ≤ 0.25
- SMAN — lower, 6.01
- SMGY — lower, 7.3
- SMRY — lower, ≤ 0.25
- SMTG — lower, 5.2
- SMAI — higher, 13.5
- SMVG — lower, 8.8
- HEDR — lower, ≤ 0.25
- DAFY — lower, ≤ 0.25
- QNHA — lower, ≤ 0.25
- MIDS — lower, ≤ 0.25
- PWKL — lower, ≤ 0.25
- HVPL — lower, ≤ 0.25
- VFFI — lower, ≤ 0.25
- KESQ — lower, ≤ 0.25
- HGIC — lower, ≤ 0.25
- TKCM — higher, 46.1
- HKCM — lower, ≤ 0.25
- AKCM — higher, 15.6
- KKCM — lower, ≤ 0.25
- AICM — lower, 6.05
- MKCM — lower, ≤ 0.25
- SKKH — lower, ≤ 0.25
- PYDF — lower, ≤ 0.25
- MIQV — lower, ≤ 0.25
- GAMG — lower, ≤ 0.25
- ISLI — lower, 11.2
- FALS — lower, 8.07
- RSLI — lower, ≤ 0.25
- FALI — higher, 15.1
- FALA — lower, 5.9
- NSLI — lower, 4.88
- VSLI — higher, 14
- ISLA — lower, ≤ 0.25
- TSLI — lower, 11.8
- MMLI — lower, ≤ 0.25
- ISLT — lower, 0.863
- VSLA — lower, 0.756
